Results taken from PubChem BioAssay (NCATS).
Where “and” joins values, the source holds several entries; their conditions need not be identical. Equal values may be shown once. Results filed as inconclusive are left out. A call without a number means that no potency is given here. More than one record can exist for a structure, and the calls need not agree. Calls of active or inactive are those of the source. Unless noted, the call rests on the fitted dose curve; in most records, active means well fitted curve in the direction sought with a large enough effect; inconclusive means small, poorly fitted or top-dose-only effect, or another doubt; inactive means no such curve, though single readings can be large; an effect the other way counts as inactive or inconclusive.

Legend:
[1] = biological target: Ubiquitin carboxyl-terminal hydrolase 2 (Homo sapiens) (UniProt O75604); assay: qHTS Validation Assay for Inhibitors of Ubiquitin-specific Protease USP2a Using CHOP2 as the Reporter (AID 463106)
Summary of the method: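 10nM USP2 core + cpd, 30min RT; add 25nM Ub-CHOP2/25nM substrate; 60min RT; FI 485/531nm. Buffer Tris pH 8.0, CaCl2, BME, CHAPS. Norm. to NEM = 100% inhibition; time-zero read flags fluorescent artifacts.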

[2] = biological target: DNA polymerase III PolC-type (Bacillus subtilis (strain 168)) (UniProt P13267); assay: qHTS Validation Assay for the Inhibitors of DNA Replication in Gram-Positive Bacteria (AID 485295);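 further: reconstituted holoenzyme with PolC plus beta clamp SSB and primase; PicoGreen fluorescence of double-stranded DNA made on primed circular M13 template; series mostly up to about 57 µM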
Summary of the method: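 Double-stranded DNA product detected by PicoGreen fluorescence after EDTA quench. Compound incubated with B. subtilis holoenzyme (PolC, beta subunit, SSB, primase) before substrate addition; primed replication of M13Gori with dNTPs and NTPs at room temperature; DMSO defines 0% inhibition.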

[3] = biological target: Tumor susceptibility gene 101 protein (Homo sapiens) (UniProt Q99816); assay: qHTS Validation Assay for Iinhibitors of HIV-1 Budding by Blocking the Interaction of PTAP/TSG101 (AID 485342; calls by dose curve)
Summary of the method: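 Fluorescence polarization of 50 nM FITC-PTAP peptide bound to 10 uM Tsg101 binding domain was read after 20 min room-temperature incubation with compounds, in 10 mM HEPES pH 7.5, 0.15 M NaCl, 0.01% Tween 20.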

[4] = qHTS Validation Assay to Find Inhibitors of Chronic Active B-Cell Receptor Signaling (AID 485345; active means well fitted curve in the direction sought with a large enough effect in the main read-out, with a control signal flat, not every such curve was filed as active)
Summary of the method: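 Read-out: ratio of filter-corrected green (IkappaBalpha fusion) to red (native) luciferase signal in doxycycline-induced TMD8 cells after 4 h at 37C. Titration spanned 46 uM–3 nM; Data were normalised to basal cells and 10 uM MG-132 wells.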

[5] = biological target: Beta-2 adrenergic receptor (Homo sapiens) (UniProt P07550); assay: qHTS validation assay of beta-arrestin-biased ligands of beta2-adrenergic receptor (AID 485366)
Summary of the method: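 Values derive from curve-fitted %Activity of a luminescent beta-arrestin recruitment reporter; compounds tested up to 46 microM on Tango cells for 18 hr at 37 degrees C, 5% CO2.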

[6] = biological target: Thioredoxin reductase 1, cytoplasmic (Rattus norvegicus) (UniProt O89049); assay: qHTS Assay for Substrates of Mammalian Selenoprotein Thioredoxin Reductase 1 (TrxR1) (AID 488772);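 further: NADPH fluorescence in the first read after selenite addition and not the 8 min delta; series mostly up to about 57 µM; a drop in NADPH fluorescence below the no-compound background marks a TrxR1 substrate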
Summary of the method: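 Quantitative HTS in Tris-HCl buffer at pH 7.5 with EDTA and Tween-20, using rat TrxR1, 400 uM NADPH and 400 uM selenite (final). A fall in initial NADPH fluorescence relative to background marked substrate behaviour.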

[7] = biological target: Flap endonuclease 1 (Homo sapiens) (UniProt P39748); assay: qHTS Validation Assay for the Inhibitors of Human Flap endonuclease 1 (FEN1) (AID 488816)
Summary of the method: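 Readings taken at 0 and 15 min after starting the reaction with 50 nM (final) substrate supplied the signal. Compounds had first sat with 10 nM FEN1 reagent for 15 min at room temperature. Values come from Hill-equation concentration-response fits.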

[8] = biological target: M-phase phosphoprotein 8 (Homo sapiens) (UniProt Q99549); assay: qHTS Validation Assay for Inhibitors for MPP8 Chromodomain Interactions with Methylated Histone Tails (AID 488949); further: nearly all actives have a fitted effect of over 55% in size; further: potency means the concentration at half of the fitted maximal effect
Summary of the method: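 AlphaScreen proximity signal from streptavidin donor and Ni-chelate acceptor beads (10 ug/mL each) reported binding of MPP8 to trimethyl-K9 H3(1-18) peptide, both at 50 nM. The complex formed 30 min before a 30 min compound exposure at room temperature, in PBS pH 7.4.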

[9] = biological target: Chromobox protein homolog 1 (Homo sapiens) (UniProt P83916); assay: qHTS Validation Assay for Inhibitors of HP1-beta Chromodomain Interactions with Methylated Histone Tails (AID 488953); further: nearly all actives have a fitted effect of over 50% in size; further: potency means the concentration at half of the fitted maximal effect
Summary of the method: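 Measured as loss of AlphaScreen luminescence from streptavidin donor and nickel acceptor beads (10 ug/mL final) bridging HP1-beta and biotin-H3(1-18)K9me3, each 50 nM. Compounds met the preassembled complex for 30 min at RT.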

[10] = biological target: Methanococcus maripaludis chaperonin (MmCpn) (UniProt Q6LX38); assay: High-Throughput Screening for Modulators of Cytosolic Chaperonin Activity: MmCpn Primary Screen (AID 488978);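 further: 50 nM MmCpn enzyme hydrolysing 30 µM ATP at 37 °C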
Summary of the method: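 ATPase activity of 50 nM MmCpn was assayed with 30 uM ATP, 10 minutes at 37C, after a 5 min compound preincubation at room temperature. ADP production was read as HTRF emission at 590 and 665 nm.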

[11] = biological target: D(1A) dopamine receptor (Homo sapiens) (UniProt P21728); assay: HTS Assay for Allosteric Agonists of the Human D1 Dopamine Receptor: Primary Screen for Agonists (AID 488981); further: potency means the concentration at half of the fitted maximal effect
Summary of the method: (§1)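 Calcium flux in an inducible, force-coupled HEK293 Trex D1 line (overnight at 30 C): agonist mode is the 180 s kinetic read after compound; potentiator mode is the following 180 s read after dopamine at EC20.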

[12] = biological target: D(1A) dopamine receptor (Homo sapiens) (UniProt P21728); assay: HTS Assay for Allosteric Agonists of the Human D1 Dopamine Receptor: Primary Screen for Potentiators (AID 488982); further: potency means the concentration at half of the fitted maximal effect
Summary of the method: as §1

[13] = biological target: D(1A) dopamine receptor (Homo sapiens) (UniProt P21728); assay: HTS Assay for Allosteric Agonists of the Human D1 Dopamine Receptor: Primary Screen for Antagonists (AID 488983);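 further: calcium flux response to an EC80 dopamine challenge measured with no-wash dye; nearly all actives have a fitted effect of over 65% in size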; further: potency means the concentration at half of the fitted maximal effect
Summary of the method: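 Screening of inducible HEK293 T-REx D1 cells: compound first, EC80 dopamine 180 s later, each phase read kinetically for calcium over 180 s.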

[14] = biological target: Thioredoxin reductase 1, cytoplasmic (Rattus norvegicus) (UniProt O89049); assay: qHTS Assay for Inhibitors of Mammalian Selenoprotein Thioredoxin Reductase 1 (TrxR1) (AID 488773); conditions: Potency: inhibition;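 further: drop in NADPH fluorescence over an 8 min run after selenite addition; series mostly up to about 57 µM; nearly all actives have a fitted effect of over 40% in size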
Summary of the method: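 Steps: enzyme (90 nM) plus NADPH (400 uM final), 5 min at ~22 deg C; compound added, 15 min; selenite (400 uM final) added; fluorescence followed for 8 min. Concentration-response curves derived from the normalized delta values.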

[15] = biological target: Transient receptor potential cation channel subfamily V member 1 (Homo sapiens) (UniProt Q8NER1); assay: HTS Assay for Compounds that Act as Enhancers of the Vanilloid Receptor 1 (AID 488979)
Summary of the method: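 Calcium influx kinetics via Fluo-8 (480/520 nm) in TRPV1-expressing cells, 2000/well cultured overnight at 35.5C. Compound-alone read 3 min (agonist phase), followed by EC20 capsaicin challenge for 2 min (enhancer phase).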

[16] = biological target: Thyrotropin receptor (Homo sapiens) (UniProt P16473); assay: qHTS Assay for Antagonists of the Thyroid Stimulating Hormone Receptor (AID 488980); further: series mostly up to about 58 µM
Summary of the method: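 Inhibition of cAMP raised by EC80 TSH (4 nM final) was read by HTRF, with lysate cAMP competing against cAMP-d2 for cryptate antibody after 30 min at room temperature. The cells were transfected HEK293 held in phosphodiesterase inhibitor RO 20-1724 at 70 uM.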

[17] = Quantitative high throughput screen for delayed death inhibitors of the malarial parasite plastid, 48 hour incubation (AID 488752); further: nearly all actives have a fitted effect of over 65% in size; further: potency means the concentration at half of the fitted maximal effect
Summary of the method: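 One parasite generation (48 h, 37 C, 5% CO2) of luciferase-reporter P. falciparum in erythrocytes is run with test compound; decreased luminescence indicates inhibited growth.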

Sequence of Beta-2 adrenergic receptor (Homo sapiens) (P07550 whole entry, looked up): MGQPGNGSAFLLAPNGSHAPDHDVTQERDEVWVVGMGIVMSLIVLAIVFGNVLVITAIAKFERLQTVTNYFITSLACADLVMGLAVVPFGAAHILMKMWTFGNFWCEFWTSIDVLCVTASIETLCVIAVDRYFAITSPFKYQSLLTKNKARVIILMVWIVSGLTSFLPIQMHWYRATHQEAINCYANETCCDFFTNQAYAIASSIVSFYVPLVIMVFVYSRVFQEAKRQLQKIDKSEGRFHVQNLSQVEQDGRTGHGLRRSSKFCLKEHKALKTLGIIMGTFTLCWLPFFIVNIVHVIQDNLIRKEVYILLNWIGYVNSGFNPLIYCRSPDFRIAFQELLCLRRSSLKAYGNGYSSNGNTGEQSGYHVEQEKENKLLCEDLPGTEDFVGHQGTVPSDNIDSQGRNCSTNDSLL
Sequence of Thioredoxin reductase 1, cytoplasmic (Rattus norvegicus) (O89049 whole entry, looked up): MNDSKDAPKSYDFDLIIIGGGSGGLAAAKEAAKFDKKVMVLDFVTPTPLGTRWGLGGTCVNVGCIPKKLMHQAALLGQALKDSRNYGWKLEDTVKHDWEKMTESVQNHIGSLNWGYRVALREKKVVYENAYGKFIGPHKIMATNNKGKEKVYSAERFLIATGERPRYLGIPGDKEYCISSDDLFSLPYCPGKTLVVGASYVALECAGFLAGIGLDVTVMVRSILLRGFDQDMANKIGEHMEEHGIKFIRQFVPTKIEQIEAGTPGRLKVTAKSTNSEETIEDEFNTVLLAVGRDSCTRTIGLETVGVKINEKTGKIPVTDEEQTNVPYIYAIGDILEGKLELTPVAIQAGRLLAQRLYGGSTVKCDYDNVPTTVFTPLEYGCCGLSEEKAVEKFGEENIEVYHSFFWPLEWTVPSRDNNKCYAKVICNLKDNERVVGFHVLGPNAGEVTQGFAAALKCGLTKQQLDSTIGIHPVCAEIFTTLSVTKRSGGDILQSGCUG
Sequence of Thyrotropin receptor (Homo sapiens) (P16473 whole entry, looked up): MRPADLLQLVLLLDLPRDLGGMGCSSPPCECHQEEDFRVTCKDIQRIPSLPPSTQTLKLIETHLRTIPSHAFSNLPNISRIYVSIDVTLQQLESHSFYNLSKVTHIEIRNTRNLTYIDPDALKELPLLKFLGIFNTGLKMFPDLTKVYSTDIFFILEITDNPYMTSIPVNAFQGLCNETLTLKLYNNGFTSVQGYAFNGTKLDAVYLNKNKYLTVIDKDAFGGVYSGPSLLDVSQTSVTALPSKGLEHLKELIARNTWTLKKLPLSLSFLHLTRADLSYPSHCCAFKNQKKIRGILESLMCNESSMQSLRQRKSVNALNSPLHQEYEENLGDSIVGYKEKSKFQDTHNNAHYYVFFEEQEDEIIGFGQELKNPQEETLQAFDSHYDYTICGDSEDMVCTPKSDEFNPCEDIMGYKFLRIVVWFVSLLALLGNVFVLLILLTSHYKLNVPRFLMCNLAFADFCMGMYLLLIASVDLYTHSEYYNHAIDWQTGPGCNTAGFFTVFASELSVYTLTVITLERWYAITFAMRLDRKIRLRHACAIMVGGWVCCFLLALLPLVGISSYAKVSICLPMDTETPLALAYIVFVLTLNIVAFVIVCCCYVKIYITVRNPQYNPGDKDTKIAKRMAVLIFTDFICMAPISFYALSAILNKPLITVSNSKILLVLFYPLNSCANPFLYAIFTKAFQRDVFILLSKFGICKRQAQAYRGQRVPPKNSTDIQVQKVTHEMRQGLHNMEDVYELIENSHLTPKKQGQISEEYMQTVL
Sequence of Methanococcus maripaludis chaperonin (MmCpn) (Q6LX38 1-543): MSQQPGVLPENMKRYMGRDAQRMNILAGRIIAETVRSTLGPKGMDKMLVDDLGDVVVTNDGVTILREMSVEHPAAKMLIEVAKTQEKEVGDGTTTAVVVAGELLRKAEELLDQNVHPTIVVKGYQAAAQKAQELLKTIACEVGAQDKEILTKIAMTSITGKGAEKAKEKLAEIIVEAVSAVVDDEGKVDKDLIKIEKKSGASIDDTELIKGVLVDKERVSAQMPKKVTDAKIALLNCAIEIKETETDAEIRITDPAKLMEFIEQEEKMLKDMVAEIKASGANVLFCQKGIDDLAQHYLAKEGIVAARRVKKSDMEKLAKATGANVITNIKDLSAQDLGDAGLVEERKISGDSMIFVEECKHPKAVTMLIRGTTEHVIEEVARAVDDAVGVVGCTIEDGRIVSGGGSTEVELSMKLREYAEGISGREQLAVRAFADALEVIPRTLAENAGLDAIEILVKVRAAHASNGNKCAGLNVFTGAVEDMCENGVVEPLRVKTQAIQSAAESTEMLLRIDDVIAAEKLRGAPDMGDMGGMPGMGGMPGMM
Sequence of Chromobox protein homolog 1 (Homo sapiens) (P83916 whole entry, looked up): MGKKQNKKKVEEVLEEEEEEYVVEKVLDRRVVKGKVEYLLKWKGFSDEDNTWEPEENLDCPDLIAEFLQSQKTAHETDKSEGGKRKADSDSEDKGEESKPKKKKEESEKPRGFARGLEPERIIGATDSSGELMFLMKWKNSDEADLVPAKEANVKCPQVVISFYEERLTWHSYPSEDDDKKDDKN
Sequence of D(1A) dopamine receptor (Homo sapiens) (P21728 whole entry, looked up): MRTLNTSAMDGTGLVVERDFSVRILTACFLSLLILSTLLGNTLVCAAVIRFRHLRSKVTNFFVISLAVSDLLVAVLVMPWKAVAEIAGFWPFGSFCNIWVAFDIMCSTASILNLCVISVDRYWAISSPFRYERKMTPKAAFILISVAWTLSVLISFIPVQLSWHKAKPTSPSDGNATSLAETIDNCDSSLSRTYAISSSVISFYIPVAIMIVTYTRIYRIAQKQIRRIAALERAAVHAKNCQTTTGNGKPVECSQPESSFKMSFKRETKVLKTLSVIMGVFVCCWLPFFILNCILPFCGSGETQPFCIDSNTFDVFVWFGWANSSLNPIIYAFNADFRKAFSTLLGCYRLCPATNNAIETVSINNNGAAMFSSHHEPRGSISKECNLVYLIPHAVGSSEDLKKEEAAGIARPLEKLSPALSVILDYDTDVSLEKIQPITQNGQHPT
Sequence of Flap endonuclease 1 (Homo sapiens) (P39748 whole entry, looked up): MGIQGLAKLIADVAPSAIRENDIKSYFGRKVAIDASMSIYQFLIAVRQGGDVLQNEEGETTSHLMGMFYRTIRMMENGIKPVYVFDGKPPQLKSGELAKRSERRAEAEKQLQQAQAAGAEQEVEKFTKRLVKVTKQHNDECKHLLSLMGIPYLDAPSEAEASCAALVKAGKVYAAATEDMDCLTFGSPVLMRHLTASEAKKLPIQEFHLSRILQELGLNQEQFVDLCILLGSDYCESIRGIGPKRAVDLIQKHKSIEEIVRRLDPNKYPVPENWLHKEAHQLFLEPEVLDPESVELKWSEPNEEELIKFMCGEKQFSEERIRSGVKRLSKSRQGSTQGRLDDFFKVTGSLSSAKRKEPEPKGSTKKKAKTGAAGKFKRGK
Sequence of DNA polymerase III PolC-type (Bacillus subtilis (strain 168)) (P13267 whole entry, looked up): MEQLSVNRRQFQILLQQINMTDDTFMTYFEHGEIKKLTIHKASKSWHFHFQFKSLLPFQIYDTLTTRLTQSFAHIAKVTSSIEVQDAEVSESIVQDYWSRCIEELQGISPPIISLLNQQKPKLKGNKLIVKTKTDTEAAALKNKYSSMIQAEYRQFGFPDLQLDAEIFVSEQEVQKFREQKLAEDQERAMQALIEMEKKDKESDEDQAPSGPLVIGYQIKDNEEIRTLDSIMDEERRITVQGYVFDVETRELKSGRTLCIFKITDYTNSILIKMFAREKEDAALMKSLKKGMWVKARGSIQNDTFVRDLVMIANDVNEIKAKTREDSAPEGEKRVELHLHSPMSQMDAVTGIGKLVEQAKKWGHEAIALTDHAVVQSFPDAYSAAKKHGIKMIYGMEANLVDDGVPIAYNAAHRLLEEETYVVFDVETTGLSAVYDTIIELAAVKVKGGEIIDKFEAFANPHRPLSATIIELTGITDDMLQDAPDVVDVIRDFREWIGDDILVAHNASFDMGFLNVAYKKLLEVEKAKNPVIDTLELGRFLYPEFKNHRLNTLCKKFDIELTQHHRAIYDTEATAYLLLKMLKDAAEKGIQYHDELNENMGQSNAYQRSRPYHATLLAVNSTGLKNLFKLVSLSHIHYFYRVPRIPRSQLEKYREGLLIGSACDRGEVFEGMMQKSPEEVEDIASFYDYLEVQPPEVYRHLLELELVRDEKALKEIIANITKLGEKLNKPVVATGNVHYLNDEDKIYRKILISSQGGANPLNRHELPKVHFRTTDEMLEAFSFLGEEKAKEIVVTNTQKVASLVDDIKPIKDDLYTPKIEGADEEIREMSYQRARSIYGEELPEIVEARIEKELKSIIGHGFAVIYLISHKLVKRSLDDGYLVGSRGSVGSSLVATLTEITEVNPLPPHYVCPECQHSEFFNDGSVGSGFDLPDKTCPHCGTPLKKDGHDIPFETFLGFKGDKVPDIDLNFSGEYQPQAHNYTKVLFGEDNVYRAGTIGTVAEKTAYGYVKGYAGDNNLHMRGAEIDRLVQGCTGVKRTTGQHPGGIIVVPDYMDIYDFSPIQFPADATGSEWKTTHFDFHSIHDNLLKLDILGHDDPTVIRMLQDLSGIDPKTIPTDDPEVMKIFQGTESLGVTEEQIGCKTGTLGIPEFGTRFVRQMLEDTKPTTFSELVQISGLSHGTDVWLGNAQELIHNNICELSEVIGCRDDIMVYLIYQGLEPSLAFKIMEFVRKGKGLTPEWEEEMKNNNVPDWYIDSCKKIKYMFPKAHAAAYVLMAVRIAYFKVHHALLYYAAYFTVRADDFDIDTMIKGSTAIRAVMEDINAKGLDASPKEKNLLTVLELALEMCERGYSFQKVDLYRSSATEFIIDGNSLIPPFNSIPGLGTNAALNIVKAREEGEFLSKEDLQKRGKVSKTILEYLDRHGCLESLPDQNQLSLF

SMILES | Potency [1] | Potency [2] | outcome [3] | Potency [4] | outcome [5] | outcome [6] | Potency [7] | Potency [8] | Potency [9] | outcome [10] | Potency [11] | Potency [12] | Potency [13] | Potency [14] | outcome [15] | outcome [16] | Potency [17]
COc1cc2nc(N(C)CCCNC(=O)C3CCCO3)nc(N)c2cc1OC (configuration not stated) | inactive | inactive | inactive | inactive | inactive | inactive | inactive | inactive | inactive | inactive | inactive | inactive | inactive |  |  |  | 
CCN1CCCC1CNC(=O)c1cc(S(=O)(=O)CC)c(N)cc1OC (configuration not stated) | inactive | inactive | inactive | inactive | inactive | inactive | inactive | inactive | inactive | inactive | inactive | inactive | inactive |  |  |  | 
COc1ccccc1OCCNCC(O)COc1cccc2[nH]c3ccccc3c12 (configuration not stated) | inactive | inactive | inactive |  |  | inactive | inactive | inactive |  | inactive | inactive | inactive | 8.91 µM (active) | inactive |  |  | 
Cn1ccc2cc3c(cc21)CCN3C(=O)Nc1cccnc1 | inactive | inactive | inactive |  | inactive | inactive |  | 39.8 µM (active) and inactive | 39.8 µM (active) | inactive | inactive | inactive |  |  | inactive | inactive | 
CN1CCN(CCCN2c3ccccc3Sc3ccc(Cl)cc32)CC1 | inactive | inactive | inactive |  | inactive | inactive | inactive | 25.1 µM (active) and 15 µM (active) | 31.6 µM (active) | inactive | inactive | inactive |  | inactive |  | inactive | 
COc1ccccc1OCC(O)CN1CCN(CC(=O)Nc2c(C)cccc2C)CC1 (configuration not stated) | inactive | inactive | inactive |  | inactive |  | inactive | inactive | inactive | inactive | inactive | inactive | inactive | inactive | inactive | inactive | inactive
OCCN(CCO)c1nc(N2CCCCC2)c2nc(N(CCO)CCO)nc(N3CCCCC3)c2n1 |  | inactive |  |  | inactive | inactive | inactive | inactive | inactive | inactive | 10 µM (active) | 2.91 µM (active) |  | inactive |  |  | 9.28 µM (active)
OCCN1CCN(CCCN2c3ccccc3Sc3ccc(C(F)(F)F)cc32)CC1 | inactive | inactive | inactive |  | inactive | inactive | inactive |  |  | inactive | inactive |  |  |  |  | inactive | 
CN(C)C(=O)C(CCN1CCC(O)(c2ccc(Cl)cc2)CC1)(c1ccccc1)c1ccccc1 | inactive | inactive | inactive |  | inactive | inactive |  |  |  | inactive | inactive | inactive | inactive | inactive |  |  | 
